# Experimental data published in paper PMC5540273 (PLoS ONE, 2017).
# How the values were obtained:
# Conditions in all cases: concentration: 1 μM, replicates: in singlicate; n = 1
# PLK2 = system: PLK2
# PLK3 = system: PLK3
# PLK4 = system: PLK4
# PRKCD = system: PRKCD
# PRKCE = system: PRKCE
# PRKCH = system: PRKCH
# PRKCI = system: PRKCI
# PRKCQ = system: PRKCQ
# PRKD1 = system: PRKD1
# PRKD2 = system: PRKD2
# 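Further: KINOMEscan kinase panel screen.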
Compound,%Inh (PLK2),%Inh (PLK3),%Inh (PLK4),%Inh (PRKCD),%Inh (PRKCE),%Inh (PRKCH),%Inh (PRKCI),%Inh (PRKCQ),%Inh (PRKD1),%Inh (PRKD2)
COc1ccc(NC(=O)c2ccoc2)cc1-c1ccc(C(=O)NCC2CC2)cc1 [GW810437],34%,28%,8%,9%,41%,0%,6%,0%,0%,0%
CCn1cnc2c(NCc3ccccc3)ncnc21 [SKF-96418],25%,34%,1%,3%,29%,0%,0%,0%,0%,0%
CCNC(=O)/C=C/c1n[nH]c2cc(Sc3ccccc3C(=O)NC)ccc12,17%,18%,91.9%,6%,3%,0%,5%,0%,3%,14%
COc1cc(Nc2ccnc3cc(-c4ccncc4)ccc23)cc(OC)c1OC.Cl [GW494610],0%,0%,0%,13%,25%,16%,0%,0%,19%,24%
COc1cc(Nc2nccc(N3CCC(NS(=O)(=O)c4ccc(NC(C)=O)cc4)CC3)n2)cc(OC)c1OC [GSK1379825],0%,29%,27%,0%,14%,35%,19%,26%,0%,0%
COc1ccc(C2=C(Nc3cccc(O)c3)C(=O)NC2=O)cc1 [SB-390766],0%,0%,13%,0%,49%,0%,18%,0%,0%,4%
CN(c1ccc(F)c(NC(=O)c2cccc(OC(C)(C)C#N)c2Cl)c1)c1ccc2nc(NC(=O)C3CC3)sc2n1,0%,0%,0%,0%,0%,16%,4%,5%,0%,3%
Fc1cc(Cl)ccc1Nc1ccnc2cc(-c3ccc(CN4CCOCC4)o3)ccc12 [GW560109],0%,0%,81%,0%,5%,3%,22%,31%,0%,2%
CCNc1nccc(-c2c(-c3ccc(F)cc3)ncn2C2CCN(C)CC2)n1,0%,0%,0%,6%,31%,0%,0%,0%,40%,0%
Cc1ccc(C)c(NC(=O)Nc2ccc(C)c(-c3ccc(C(=O)Nc4ccncc4)cc3)c2)c1 [GSK1398473],0%,0%,0%,0%,4%,10%,0%,32%,8%,3%
CSc1ccc(NC2=C(c3ccc(Cl)cc3)C(=O)NC2=O)cc1 [SB-317658],6%,0%,30%,4%,0%,2%,8%,0%,17%,0%
COC(=O)Nc1nc2ccc(Oc3ccc(CC(=O)Nc4cc(C(F)(F)F)ccc4F)cc3)cc2[nH]1 [GW680903],0%,0%,0%,0%,9%,0%,17%,0%,0%,0%
Cc1ccc(NC(=O)c2ccc(Cl)c(Cl)c2)cc1-c1ccc(C(=O)Nc2ccncc2)cc1 [GSK1398460],0%,0%,8%,0%,10%,22%,0%,15%,15%,0%
COc1cccc(-c2nc(-c3ccccc3)[nH]c2-c2ccncc2)c1 [SB-610250],0%,0%,0%,0%,7%,0%,25%,0%,14%,0%
Nc1ncc(-c2ccc3nccc(-c4ccncc4)c3c2)cc1S(=O)(=O)N1CCCCC1 [GSK1693850],30%,27%,0%,15%,31%,36%,9%,0%,0%,4%
c1ccc(Oc2ccc(Nc3ccnc4cc(-c5ccc(CN6CCCCC6)o5)ccc34)cc2)nc1 [GW567143],0%,0%,44%,7%,0%,5%,0%,10%,0%,12%
